A number with no mark means an inactive call. Inconclusive results are not listed. Entries that show only a call come without a potency. The source made the active and inactive calls. Unless noted, calls come from the whole dose curve; as a rule, active = well fitted curve in the direction sought with a large enough effect in the repeat runs; inconclusive = weak or mixed curves; inactive = no such curve, though single readings can be large; an effect the other way counts as inactive or inconclusive.
Assays:
[1] = qHTS assay to identify small molecule antagonists of the sonic hedgehog signaling (Shh) pathway (AID 1259369; calls by dose curve; note: nearly all actives have a fitted effect of over 45% in size)
Method in brief: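 NIH/3T3-derived Gli1-Luc reporter cells plated 4 h, dosed with compound, then stimulated with conditioned medium for 24 h at 37 C. Firefly luciferase luminescence read after 30 min with detection reagent at room temperature.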

[2] = qHTS assay to identify small molecule agonists of the androgen receptor (AR) signaling pathway in the presence of an antagonist - cell viability counter screen (AID 1259379);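 note: MDA-kb2 human breast cancer cells carrying an MMTV luciferase reporter; series mostly up to about 92 µM; nearly all actives have a fitted effect of over 25% in size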
Method in brief: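 MDA-kb2 cells (MMTV-luciferase, AR/GR), 3,000/well, 5 h attachment, then 3.0 µM nilutamide (final) and compounds at 15 concentrations. Viability by CellTiter-Fluor fluorescence after 16 h at 37 °C, 0% CO2, in the reporter wells.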

[3] = qHTS assay to identify small molecule agonists of the estrogen receptor beta (ER-beta) signaling pathway - cell viability counter screen (AID 1259380); note: nearly all actives have a fitted effect of over 30% in size; note: potency is the fitted concentration of half-maximal effect
Method in brief: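 ER-beta-UAS-bla HEK293T cells in medium with 2% charcoal-stripped FBS, pre-incubated 6 hr, then treated 16 hr at 37C. Cytotoxicity read in the same wells by CellTiter-Glo luminescence after 30 min at room temperature.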

[4] = qHTS assay to identify small molecule antagonists of the estrogen receptor beta (ER-beta) signaling pathway - cell viability counter screen (AID 1259382);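 note: HEK293T cells carrying ER-beta-UAS-bla reporter stimulated with estradiol; series mostly up to about 92 µM; nearly all actives have a fitted effect of over 55% in size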
Method in brief: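 ER-beta-UAS-bla HEK293T cells in 2% charcoal-stripped FBS medium, treated with compound plus 1 nM 17-beta-estradiol for 16 h at 37C. Viability read by CellTiter-Glo luminescence after 30 min at room temperature in the same wells.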

[5] = target: Estrogen receptor (Homo sapiens) (UniProt P03372); assay: qHTS assay to identify small molecule agonists of the estrogen receptor alpha (ER-alpha) signaling pathway in the presence of an antagonist (AID 1259383; calls by dose curve; note: top concentration of the series differs between compounds; nearly all actives have a fitted effect of over 15% in size)
Method in brief: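 VM7Luc4E2 cells express endogenous full-length ER-alpha with an ERE-luciferase reporter and were hormone-deprived for 5 days. Compounds at 15 concentrations were added with 10.0nM ICI-182,780 for 22hr at 37C. Luminescence was read with ONE-Glo.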

[6] = qHTS assay to identify small molecule agonists of the estrogen receptor alpha (ER-alpha) signaling pathway in the presence of an antagonist - cell viability counter screen (AID 1259386);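 note: series mostly up to about 92 µM; cells exposed to compounds for 22 h at 37 °C before the viability read; nearly all actives have a fitted effect of over 30% in size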
Method in brief: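 Cell viability in VM7Luc4E2 cells (endogenous full-length ER-alpha) measured by CellTiter-Fluor fluorescence in the same wells as the luciferase screen. Cells pre-cultured 5 days in charcoal-stripped serum, then treated 22 h with compounds at 15 concentrations plus 10.0nM ICI-182,780.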

[7] = qHTS assay to identify small molecule antagonists of the progesterone receptor (PR) signaling pathway - cell viability counter screen (AID 1346798); note: series mostly up to about 92 µM; nearly all actives have a fitted effect of over 50% in size
Method in brief: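 Viability was determined by ATP-based luminescence (CellTiter-Glo) in PR-UAS-bla HEK293T cells cultured in 2% charcoal-stripped serum and incubated 16 hr with compounds under R5020 stimulation.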

[8] = qHTS assay to identify small molecule agonists of the progesterone receptor (PR) signaling pathway - cell viability counter screen (AID 1346799; calls by dose curve; note: nearly all actives have a fitted effect of over 45% in size)
Method in brief: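 Viability was scored by ATP luminescence (CellTiter-Glo, 30 min, room temperature) in the same wells used for the reporter readout, after 16 hr compound exposure of PR-UAS-bla HEK293T cells.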

[9] = qHTS assay to identify small molecule antagonists of the TGF-beta/Smad signaling pathway - cell viability counter screen (AID 1346824); note: nearly all actives have a fitted effect of over 50% in size
Method in brief: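 SBE-bla HEK 293T cells were plated overnight at 37 C, then given compounds in DMSO plus TGF-beta1 (added as 0.25 ng/mL solution) for 5 hr. After the bla read, CellTiter-Glo was added to the same wells and luminescence read after 30 min at room temperature.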

[10] = qHTS assay to identify small molecule agonists of the TGF-beta/Smad signaling pathway - cell viability counter screen (AID 1346829); note: top concentration of the series differs between compounds; nearly all actives have a fitted effect of over 45% in size
Method in brief: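 Luminescence from CellTiter-Glo, read after a 30 min room-temperature incubation, gives cell viability of SBE-bla HEK 293T cells treated 5 hr with compounds at 37 C.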

[11] = qHTS assay to identify small molecule agonists of the TGF-beta/Smad signaling pathway (AID 1346859; active = well fitted activation curve with a large enough effect in the signal ratio in the repeat runs, not every such curve was filed as active; the % refers to the signal ratio; note: series mostly up to about 77 µM)
Method in brief: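 Dual-wavelength fluorescence (460/530 nm emission) quantified beta-lactamase expression under the Smad binding element in HEK 293T cells following 5 hr compound treatment at 37 C.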

[12] = target: Thyrotropin-releasing hormone receptor (Homo sapiens) (UniProt P34981); assay: qHTS assay to identify small molecule antagonists of the thyrotropin-releasing hormone receptor (TRHR) signaling pathway (AID 1346877; active = well fitted inhibition curve with a large enough effect in the repeat runs, not every such curve was filed as active; note: series mostly up to about 51 µM)
Method in brief: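 TRHR-expressing HEK293 cells loaded with calcium dye for 2 h at 37 C; compounds pre-incubated 5 min at room temperature before TRH challenge at 1 nM final. Intracellular calcium fluorescence read kinetically for 3 min; 15 concentrations in triplicate.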

[13] = target: Thyrotropin-releasing hormone receptor (Homo sapiens) (UniProt P34981); assay: qHTS assay to identify small molecule agonists of the thyrotropin-releasing hormone receptor (TRHR) signaling pathway (AID 1346891; calls by dose curve; note: series mostly up to about 58 µM)
Method in brief: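 Kinetic fluorescence (3 min, 1 s intervals) reported intracellular calcium after compound transfer onto TRHR-Hek293 cells pre-loaded with dye for 2 h at 37 °C.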

[14] = qHTS assay to identify small molecule agonists or antagonists of the thyroid stimulating hormone receptor (TSHR) signaling pathway - wild type cell line counter screen (AID 1259384; calls by dose curve)
Method in brief: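 Wild-type HEK293 cells were plated 18 h at 37 C/5% CO2, pin-dosed with compound plus Ro20-1724 medium, held 30 min at room temperature, then given cAMP-d2 and anti-cAMP-cryptate; fluorescence was read after 1 h. Fifteen concentrations, triplicate.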

[15] = target: Thyrotropin receptor (Homo sapiens) (UniProt P16473); assay: qHTS assay to identify small molecule antagonists of the thyroid stimulating hormone receptor (TSHR) signaling pathway (AID 1259385; calls by dose curve; note: nearly all actives have a fitted effect of over 20% in size)
Method in brief: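 TSHR-HEK293 cells were plated and held 18 h at 37C/5% CO2, then given compound plus Ro20-1724 and stimulated with TSH at 1.5 ng/mL final. After 30 min at room temperature, cAMP was detected with cAMP-d2/anti-cAMP-cryptate (1 h) by fluorescence.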

[16] = target: Progesterone receptor (Homo sapiens) (UniProt P06401); assay: qHTS assay to identify small molecule agonists of the progesterone receptor (PR) signaling pathway (AID 1346784; calls by dose curve; note: nearly all actives have a fitted effect of over 30% in size)
Method in brief: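 The screen uses PR-UAS-bla HEK 293T cells in charcoal-stripped serum (2%). Compounds are applied for 16 hr at 37C after a 6 hr pre-incubation, and reporter activity is detected with a FRET beta-lactamase substrate after 2 hr at room temperature.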

[17] = target: Progesterone receptor (Homo sapiens) (UniProt P06401); assay: qHTS assay to identify small molecule antagonists of the progesterone receptor (PR) signaling pathway (AID 1346795; active = well fitted inhibition curve with a large enough effect in the signal ratio in the repeat runs, not every such curve was filed as active; the % refers to the signal ratio)
Method in brief: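 After 6 hr plating at 37C in 2% stripped-serum medium, PR-UAS-bla HEK293T cells got compounds, then 1 nM R5020. Sixteen hours later, LiveBLAzer substrate was applied for 2 hr at room temperature and fluorescence was recorded.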

Thyrotropin-releasing hormone receptor (Homo sapiens), sequence (P34981 whole entry, looked up): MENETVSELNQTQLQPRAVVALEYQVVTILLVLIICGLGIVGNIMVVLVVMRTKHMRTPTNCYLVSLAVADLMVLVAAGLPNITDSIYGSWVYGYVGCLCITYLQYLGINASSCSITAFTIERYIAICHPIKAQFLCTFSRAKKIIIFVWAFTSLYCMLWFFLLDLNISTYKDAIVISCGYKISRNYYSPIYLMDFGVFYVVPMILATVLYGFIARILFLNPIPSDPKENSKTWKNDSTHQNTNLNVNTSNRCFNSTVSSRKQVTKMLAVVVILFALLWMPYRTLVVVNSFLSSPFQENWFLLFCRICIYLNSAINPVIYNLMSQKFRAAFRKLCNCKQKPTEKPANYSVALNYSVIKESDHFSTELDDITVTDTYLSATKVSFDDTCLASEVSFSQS
Progesterone receptor (Homo sapiens), sequence (P06401 whole entry, looked up): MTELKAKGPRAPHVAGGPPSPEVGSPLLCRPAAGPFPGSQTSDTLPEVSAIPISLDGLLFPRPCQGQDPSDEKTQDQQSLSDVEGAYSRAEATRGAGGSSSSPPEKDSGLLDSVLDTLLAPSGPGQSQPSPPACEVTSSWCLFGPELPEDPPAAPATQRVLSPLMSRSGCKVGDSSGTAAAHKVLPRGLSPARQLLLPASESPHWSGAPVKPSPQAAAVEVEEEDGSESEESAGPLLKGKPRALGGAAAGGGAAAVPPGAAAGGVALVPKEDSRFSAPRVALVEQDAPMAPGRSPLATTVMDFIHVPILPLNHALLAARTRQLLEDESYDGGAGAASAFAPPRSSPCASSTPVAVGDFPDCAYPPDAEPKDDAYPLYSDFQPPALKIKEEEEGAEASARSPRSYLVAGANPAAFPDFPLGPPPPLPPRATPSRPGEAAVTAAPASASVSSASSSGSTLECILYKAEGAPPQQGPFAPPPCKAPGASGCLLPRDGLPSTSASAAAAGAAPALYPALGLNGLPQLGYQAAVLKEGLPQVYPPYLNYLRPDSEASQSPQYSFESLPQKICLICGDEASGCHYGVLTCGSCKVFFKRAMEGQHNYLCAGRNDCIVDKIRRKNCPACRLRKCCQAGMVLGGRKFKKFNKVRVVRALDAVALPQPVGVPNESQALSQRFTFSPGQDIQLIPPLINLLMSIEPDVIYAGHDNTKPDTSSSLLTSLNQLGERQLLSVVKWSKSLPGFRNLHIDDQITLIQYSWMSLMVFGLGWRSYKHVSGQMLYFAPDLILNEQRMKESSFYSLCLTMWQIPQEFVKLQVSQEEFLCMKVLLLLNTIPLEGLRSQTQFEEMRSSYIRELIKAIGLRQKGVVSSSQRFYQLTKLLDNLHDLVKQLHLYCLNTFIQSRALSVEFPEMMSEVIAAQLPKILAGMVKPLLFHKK
Thyrotropin receptor (Homo sapiens), sequence (P16473 whole entry, looked up): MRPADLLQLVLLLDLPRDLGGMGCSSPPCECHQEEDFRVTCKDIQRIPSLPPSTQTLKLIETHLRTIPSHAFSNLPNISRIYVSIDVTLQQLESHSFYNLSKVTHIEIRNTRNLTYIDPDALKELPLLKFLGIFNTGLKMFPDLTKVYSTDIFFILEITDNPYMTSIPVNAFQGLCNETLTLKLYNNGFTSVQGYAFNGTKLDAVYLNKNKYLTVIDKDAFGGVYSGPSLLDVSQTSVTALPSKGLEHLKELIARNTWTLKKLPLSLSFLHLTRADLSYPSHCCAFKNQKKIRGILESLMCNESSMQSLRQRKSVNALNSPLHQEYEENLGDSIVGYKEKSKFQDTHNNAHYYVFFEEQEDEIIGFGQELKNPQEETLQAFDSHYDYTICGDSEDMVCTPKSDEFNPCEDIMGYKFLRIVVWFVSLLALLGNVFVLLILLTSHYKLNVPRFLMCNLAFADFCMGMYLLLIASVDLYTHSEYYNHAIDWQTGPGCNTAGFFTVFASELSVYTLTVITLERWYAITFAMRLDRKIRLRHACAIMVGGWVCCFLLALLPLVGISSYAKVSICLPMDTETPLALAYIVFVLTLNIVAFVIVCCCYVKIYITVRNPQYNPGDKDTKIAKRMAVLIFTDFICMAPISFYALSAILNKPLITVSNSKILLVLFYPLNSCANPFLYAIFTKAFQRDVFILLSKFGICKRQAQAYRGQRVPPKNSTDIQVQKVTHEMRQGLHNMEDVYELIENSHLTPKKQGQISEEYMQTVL
Estrogen receptor (Homo sapiens), sequence (P03372 whole entry, looked up): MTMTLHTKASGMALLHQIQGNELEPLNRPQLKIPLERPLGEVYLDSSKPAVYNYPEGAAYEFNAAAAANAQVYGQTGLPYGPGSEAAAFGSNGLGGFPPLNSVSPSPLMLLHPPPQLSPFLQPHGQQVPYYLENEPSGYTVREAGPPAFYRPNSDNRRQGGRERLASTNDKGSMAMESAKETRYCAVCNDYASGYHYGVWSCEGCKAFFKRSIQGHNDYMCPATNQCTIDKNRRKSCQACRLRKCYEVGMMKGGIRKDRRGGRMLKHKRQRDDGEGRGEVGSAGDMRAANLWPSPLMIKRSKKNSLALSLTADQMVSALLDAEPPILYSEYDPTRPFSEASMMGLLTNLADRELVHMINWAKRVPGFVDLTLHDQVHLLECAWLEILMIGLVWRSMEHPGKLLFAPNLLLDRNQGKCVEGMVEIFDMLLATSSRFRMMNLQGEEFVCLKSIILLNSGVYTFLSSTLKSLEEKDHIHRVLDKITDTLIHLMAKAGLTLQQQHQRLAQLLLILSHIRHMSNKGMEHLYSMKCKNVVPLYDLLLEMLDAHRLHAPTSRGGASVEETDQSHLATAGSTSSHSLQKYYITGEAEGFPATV

CC(C)C1=CC2=CC[C@@H]3[C@](C)(CCC[C@@]3(C)C(=O)O)[C@H]2CC1
Potency [1]: inactive
Potency [2]: inactive
Potency [3]: 30.6 µM (active)
outcome [4]: inactive
Potency [5]: inactive
Potency [6]: inactive
Potency [7]: inactive
Potency [8]: inactive
outcome [9]: inactive
outcome [10]: inactive
outcome [11]: inactive
outcome [12]: inactive
Potency [13]: inactive

CC1CN(c2ccccc2)NC1=O (stereo not drawn)
Potency [1]: inactive
Potency [2]: inactive
outcome [4]: inactive
outcome [14]: inactive
Potency [15]: inactive
Potency [6]: inactive
Potency [7]: inactive
Potency [8]: inactive
outcome [9]: inactive
outcome [10]: inactive
outcome [11]: inactive
outcome [12]: inactive
Potency [13]: inactive

CCNCCO
Potency [1]: inactive
Potency [2]: inactive
Potency [3]: inactive
outcome [4]: inactive
outcome [14]: inactive
Potency [15]: inactive
Potency [16]: inactive
Potency [7]: inactive
Potency [8]: inactive
outcome [9]: inactive
outcome [10]: inactive
outcome [11]: inactive
outcome [12]: inactive
Potency [13]: inactive

CCCCNc1cc(C(=O)O)cc(S(N)(=O)=O)c1Oc1ccccc1
Potency [1]: inactive
Potency [2]: inactive
outcome [4]: inactive
outcome [14]: inactive
Potency [15]: inactive
Potency [6]: inactive
Potency [16]: inactive
Potency [7]: inactive
Potency [8]: inactive
outcome [9]: inactive
outcome [10]: inactive
outcome [11]: inactive
outcome [12]: inactive
Potency [13]: inactive

C=CC1CO1 (stereo not drawn)
Potency [1]: inactive
Potency [2]: inactive
outcome [4]: inactive
outcome [14]: inactive
Potency [15]: inactive
Potency [16]: inactive
Potency [17]: inactive
Potency [7]: inactive
Potency [8]: inactive
outcome [9]: inactive
outcome [10]: inactive
outcome [11]: inactive
outcome [12]: inactive
Potency [13]: inactive

Reference: PubChem BioAssay (Tox21)
